Active and inactive are the calls of the source.

Data on five molecules can be found in PubChem BioAssay.

For assay [1], the system named is Human papillomavirus type 1a protein E7 (residues 44-93). The experiment in a line: small molecules binding HPV E7 44-93 – biochemical, small-molecule microarray, residues 44-93, 635 nm fluorescence, primary screen (AID 1108).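 Note: E7 fragment applied at 1 µg/mL in TBST for 1 h at 4 C; score combines spot fluorescence with its signal to noise ratio.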 As to conditions: fluorescence 635 nm, higher = more signal.
Assay [2] is described as follows: hepatitis C replication reporter changes, two-sided – Huh7 cells, luciferase reporter, HCV replication inhibitor project, primary screen (AID 1109).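 Note: huh7 hepatoma cells harbouring a luciferase neomycin HCV replicon reporter; luciferase luminescence as measure of HCV replicon replication; test concentration not given here.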 The following applies: Huh7 HCV replicon luciferase reporter, 48 h; higher = more signal. On the technique in general: Reporter assays use an easily measured gene product as a stand-in for the process of interest.
Assay [3] deals with Left-right determination factor 2 (Homo sapiens) (UniProt O00292). The experiment in a line: small molecules binding LEFTY2 protein – biochemical, small-molecule microarray, 635 nm fluorescence scan, primary screen (AID 1110). As to conditions: higher = more signal.
The target in assay [4] is Calmodulin-1 (Homo sapiens) (UniProt P0DP23). The experiment in a line: small molecules binding calmodulin-1 with EGTA – biochemical, small-molecule microarray, Cy5-labelled CALM1, profiling panel (AID 1111).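 Note: labelled calmodulin applied in Tris saline Tween buffer holding calcium plus EGTA and DTT.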 As to conditions: Cy5-CALM1 binding fluorescence, higher = more signal.
Assay [5] has the same target. The experiment in a line: small molecules binding Ca-loaded calmodulin-1 – biochemical, small-molecule microarray, Cy5-labelled CALM1, plus calcium, artefact control for SMM control-protein annotation, profiling panel (AID 1112).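 Note: score merges spot fluorescence with signal to noise from triplicate slides.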 As to conditions: Cy5-CALM1 binding fluorescence, higher = more signal.
Assay [6] can be described thus: probe aWnt5a binding to arrayed compounds – biochemical, biotinylated probe, 635/667 nm fluorescence, primary screen (AID 1113).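 Note: score merges 667 nm fluorescence intensity with signal-to-noise per printed feature.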 The following applies: small-molecule microarray, higher = more signal.
The nature of assay [7]: probe aShh binding to arrayed compounds – biochemical, biotinylated probe, 635/667 nm fluorescence, primary screen (AID 1114).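 Note: probe is biotin-labelled aShh protein from a stem cell growth factor screen; measures binding of labelled protein to compounds printed on the slide; score merges feature fluorescence at 667 nm with signal-to-noise.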 As to conditions: small-molecule microarray, higher = more signal.
Assay [8] can be described thus: probe aNog binding to arrayed compounds – biochemical, biotinylated probe, 635/667 nm fluorescence, primary screen (AID 1115).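 Note: probe is biotinylated aNog protein used at 0.15 µg/mL for 1 h at 4 C; z-score combines 667 nm fluorescence of each spot with its signal to noise.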 The following applies: small-molecule microarray, higher = more signal.
The target of assay [9] is Torsin-1A-interacting protein 1 (Homo sapiens) (UniProt Q5JTV8). Briefly: compound microarray binding of lysate hLAP1 – cell lysate, small-molecule microarray, COS7 lysate, 635/667 nm fluorescence, primary screen (AID 1116). The following applies: 635 nm fluorescence, higher = more signal.
Assay [10] deals with Alpha-bungarotoxin (Bungarus multicinctus) (UniProt P60615). The experiment in a line: compounds binding labelled alpha-BTX control protein – biochemical, small-molecule microarray, Alexa647 label, 635/667 nm fluorescence, artefact control for SMM control protein annotation, profiling panel (AID 1117). The following applies: alpha-BTX-A647 binding fluorescence, higher = more signal.

The target in the next assay is Albumin (Bos taurus) (UniProt P02769). Briefly: compounds binding labelled BSA control protein – biochemical, small-molecule microarray, Alexa647 label, 635/667 nm fluorescence, artefact control for SMM control protein annotation, profiling panel (AID 1118).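 Note: score merges 667 nm emission intensity and signal-to-noise per printed compound spot.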 The following applies: BSA-A647 binding, fluorescence 635 nm, higher = more signal.
Assay [11] can be described thus: probe aXIP binding to arrayed compounds – biochemical, NeuroSMM set, 635/667 nm fluorescence, primary screen (AID 1119).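 Note: probe is the protein aXip251-270 applied at 1 µg/mL to compound-printed slides; binding of probe to printed compounds measured as 667 nm fluorescence plus signal to noise.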 The following applies: small-molecule microarray, higher = more signal, called active from +8 up or from −8 down.
Assay [12] in a line: probe aNOTCH3 binding on compound microarray – biochemical, small-molecule microarray, 635/667 nm fluorescence, primary screen (AID 1120).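 Note: probe is a biotin-tagged antibody raised against NOTCH3 rather than NOTCH3 protein; score merges spot fluorescence near 667 nm with spot signal to noise.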 The following applies: higher = more signal.
A short description of assay [13]: probe aNOTCH2 binding on compound microarray – biochemical, small-molecule microarray, 635/667 nm fluorescence, primary screen (AID 1121).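 Note: score merges feature fluorescence read at 667 nm with its signal to noise.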 As to conditions: higher = more signal.
Assay [14] addresses Carbonic anhydrase 2 (Homo sapiens) (UniProt P00918). The experiment in a line: compounds binding carbonic anhydrase 2 – biochemical, small-molecule microarray, Alexa647-labelled CAII, profiling panel (AID 1122). As to conditions: CAII-A647 binding fluorescence, higher = more signal.
The nature of assay [15]: COS7 lysate on small-molecule microarray, probe aHis, 635 nm (AID 1123).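 Note: z-score combines 667nm fluorescence intensity with signal-to-noise per printed compound spot.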 As to conditions: COS7 cell lysate, fluorescence, higher = more signal.
Assay [16] in a line: probe aLAP1 signal on lysate-treated microarray – cell lysate, small-molecule microarray, COS7 lysate, primary screen (AID 1124).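 Note: lysate comes from COS7 cells expressing LAP1 and is applied at 0.3 µg/mL; score merges spot fluorescence near 667 nm with signal-to-noise over triplicate slides.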 As to conditions: probe aLAP1, fluorescence, higher = more signal.
The test system of another assay is Sam68 (KHDRBS1). Briefly: compounds binding KHDRBS1 protein – biochemical, small-molecule microarray, 635 nm fluorescence, primary screen (AID 1125).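 Note: score merges 667 nm channel intensity with signal to noise over triplicate slides.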 The following applies: higher = more signal.
For assay [17], the system named is Chordin-like protein 2 (CHRDL2). Briefly: compounds binding chordin-like 2 – biochemical, small-molecule microarray, 635 nm fluorescence, primary screen (AID 1126).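 Note: printed compound slides probed with Chrdl2 protein at 4 µg/mL for 1 h at 4 C; score merges 667 nm emission intensity with signal to noise over three replicate slides.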 As to conditions: fluorescence 635 nm, higher = more signal.
The target of assay [18] is Concanavalin-A (Canavalia ensiformis) (UniProt P02866). The experiment in a line: compounds binding concanavalin A lectin – biochemical, small-molecule microarray, Alexa647 label, 635 nm, artefact control for SMM control protein annotation, primary screen (AID 1127).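 Note: z combines 667 nm emission intensity with signal-to-noise across three replicate slides.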 As to conditions: ConA-A647 binding fluorescence, higher = more signal.
Concanavalin-A (Canavalia ensiformis), sequence (P02866 whole entry, looked up): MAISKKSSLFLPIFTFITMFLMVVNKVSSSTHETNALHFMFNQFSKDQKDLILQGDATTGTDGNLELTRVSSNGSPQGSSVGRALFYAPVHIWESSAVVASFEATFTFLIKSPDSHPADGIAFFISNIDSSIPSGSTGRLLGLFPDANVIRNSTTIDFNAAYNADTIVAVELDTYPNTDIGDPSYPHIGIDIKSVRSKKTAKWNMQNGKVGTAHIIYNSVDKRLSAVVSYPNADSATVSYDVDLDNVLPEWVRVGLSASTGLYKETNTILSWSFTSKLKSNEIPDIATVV

Albumin (Bos taurus), sequence (P02769 whole entry, looked up): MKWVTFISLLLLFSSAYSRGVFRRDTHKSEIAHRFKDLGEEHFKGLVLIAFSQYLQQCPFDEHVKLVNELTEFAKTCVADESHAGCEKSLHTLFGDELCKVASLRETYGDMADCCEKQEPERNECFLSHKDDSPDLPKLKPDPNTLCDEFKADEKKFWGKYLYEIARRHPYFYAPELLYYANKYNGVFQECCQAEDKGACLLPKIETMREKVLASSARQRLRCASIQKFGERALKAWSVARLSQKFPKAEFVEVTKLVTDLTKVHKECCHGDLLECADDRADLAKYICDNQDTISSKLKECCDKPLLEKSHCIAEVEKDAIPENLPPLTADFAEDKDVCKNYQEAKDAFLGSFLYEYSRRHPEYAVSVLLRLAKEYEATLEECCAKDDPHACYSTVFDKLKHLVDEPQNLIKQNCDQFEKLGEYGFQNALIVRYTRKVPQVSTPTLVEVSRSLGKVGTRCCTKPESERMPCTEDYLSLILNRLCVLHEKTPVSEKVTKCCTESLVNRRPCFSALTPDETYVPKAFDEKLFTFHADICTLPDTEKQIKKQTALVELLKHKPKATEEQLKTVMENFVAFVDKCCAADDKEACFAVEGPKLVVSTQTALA
Alpha-bungarotoxin (Bungarus multicinctus), sequence (P60615 whole entry, looked up): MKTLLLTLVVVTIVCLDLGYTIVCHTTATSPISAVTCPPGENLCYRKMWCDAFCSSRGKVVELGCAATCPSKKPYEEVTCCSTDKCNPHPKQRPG
Torsin-1A-interacting protein 1 (Homo sapiens), sequence (Q5JTV8 whole entry, looked up): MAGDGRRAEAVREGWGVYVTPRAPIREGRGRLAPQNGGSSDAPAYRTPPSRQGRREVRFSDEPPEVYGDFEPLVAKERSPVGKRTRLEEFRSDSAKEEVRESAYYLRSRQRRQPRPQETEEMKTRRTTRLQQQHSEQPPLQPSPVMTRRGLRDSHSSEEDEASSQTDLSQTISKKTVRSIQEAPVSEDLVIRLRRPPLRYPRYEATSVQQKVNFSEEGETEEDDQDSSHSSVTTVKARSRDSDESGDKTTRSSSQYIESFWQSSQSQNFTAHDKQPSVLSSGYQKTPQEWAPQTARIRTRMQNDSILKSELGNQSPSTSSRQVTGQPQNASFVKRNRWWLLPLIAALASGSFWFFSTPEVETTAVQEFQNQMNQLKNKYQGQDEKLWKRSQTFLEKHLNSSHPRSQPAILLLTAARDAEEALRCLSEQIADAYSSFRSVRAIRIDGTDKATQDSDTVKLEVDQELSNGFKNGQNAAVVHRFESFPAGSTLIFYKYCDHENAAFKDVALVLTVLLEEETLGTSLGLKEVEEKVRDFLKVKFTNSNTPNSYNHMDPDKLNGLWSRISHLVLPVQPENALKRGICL
Left-right determination factor 2 (Homo sapiens), sequence (O00292 whole entry, looked up): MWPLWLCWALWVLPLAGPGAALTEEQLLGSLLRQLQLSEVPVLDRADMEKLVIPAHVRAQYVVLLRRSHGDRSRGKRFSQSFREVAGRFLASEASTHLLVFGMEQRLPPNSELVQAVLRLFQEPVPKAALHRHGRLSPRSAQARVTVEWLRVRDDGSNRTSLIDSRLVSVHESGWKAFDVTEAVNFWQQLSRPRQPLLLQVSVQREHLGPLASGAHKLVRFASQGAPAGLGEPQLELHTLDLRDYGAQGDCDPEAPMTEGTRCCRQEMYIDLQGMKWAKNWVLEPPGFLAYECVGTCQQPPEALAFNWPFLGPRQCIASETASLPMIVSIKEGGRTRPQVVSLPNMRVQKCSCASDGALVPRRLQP

As to `CCOC(=O)C1=CC[C@@H](c2ccccc2C(F)(F)F)N(S(=O)(=O)c2ccc(C)cc2)C1`, the composite z-score in [1] came to 0.648; in [3], 0.613; in assay [4], 2.07; in [5], 1.07; in [6], 0.274; in assay [7], 0.584. Besides, the composite z-score in assay [8] was -0.395; in assay [9], 1.5; in assay [10] it was 1.49; with Albumin (Bos taurus) it was 0.959; in [12], 0.694; in [13], 0.311. In addition, the composite z-score was 0.411 in [14]; 1.57 in assay [15]; 0.95 in [16]; 1.1 in the assay with Sam68 (KHDRBS1); -0.41 in assay [17]; 1.13 in assay [18]. The same molecule yielded a z-score in assay [2] of -2.98. Moreover, the composite Z-score in assay [11] was 0.917 (inactive).

Turning to `CCCC[C@@H]1C[C@H]1[C@@H](NC(=O)c1ccccc1)c1ccc(Cl)cc1`, the composite z-score in [1] is -1.15; in assay [3] it was -1.86; in assay [4] it was 0.014; in assay [5], 1.42; in assay [6], -0.247; in assay [7] it was -0.209. Moreover, the composite z-score in [8] is 0.253; in [9] it was 1.23; in [10], -1.51; in the assay with Albumin (Bos taurus), -0.413; in [12] it was -0.414; in assay [13], -0.179. Also, the composite z-score in assay [14] is -0.527; in assay [15], 0.847; in assay [16] it was -0.905; with Sam68 (KHDRBS1), -1.35; in assay [17] it was -2.74; in [18] it was -1.6. This molecule also yielded a z-score in assay [2] of -1.65. Besides, in [11], the composite Z-score is 0.0169 (inactive).

Consider `CO[C@H]1O[C@H](CO)[C@@H](OC(=O)Nc2ccc(Oc3ccccc3)cc2)[C@H](OC(=O)Nc2ccccc2-c2ccccc2)[C@@H]1OC(=O)Nc1ccccc1-c1ccccc1`, for which the composite z-score is 1.02 in assay [1]; 0.242 in assay [3]; 2.17 in [4]; 0.409 in [5]; -0.0667 in assay [6]; 0.256 in [7]. For the same molecule, the composite z-score in [8] was 1.74; in assay [9], 1.27; in assay [10], 1.52; in the assay with Albumin (Bos taurus), 0.814; in assay [12], 0.182; in [13], 0.247. The composite z-score in assay [14] is 0.482; in [15] it was 2.31; in assay [16], 1.09; with Sam68 (KHDRBS1), 1.32; in [17] it was -0.139; in assay [18], 1.14. Moreover, the z-score in [2] was -3.19. The composite Z-score in assay [11] was -0.098 (inactive).

Turning to `COCCCNC(=O)[C@@]1(Sc2ccc(C)cc2)CC(=O)N(C2Cc3ccccc3C2)[C@@H]1c1ccc(CO)cc1I`, the composite z-score in [1] was -0.499; in assay [3], -1.31; in [4], -0.176; in assay [5], 0.0685; in assay [6], -0.154; in assay [7], -0.536. In addition, the composite z-score in assay [8] was -0.0621; in assay [9] it was -0.354; in [10] it was -0.0078; with Albumin (Bos taurus), -1.09; in [12], -0.146; in [13] it was -0.102. Besides, the composite z-score in assay [14] is 0.871; in assay [15], -0.152; in assay [16] it was 0.297; in the assay with Sam68 (KHDRBS1), -0.52; in [17] it was -0.555; in assay [18], -1.61. The same molecule had a z-score in assay [2] of -1.05. Moreover, the composite Z-score in [11] was -0.298 (inactive).

As for `COCCOC(=O)N1C(=O)[C@@]2(c3cc(C#CC4=CCCCC4)ccc31)[C@H](c1ccccc1OCCO)N1[C@H](c3ccccc3)[C@H](c3ccccc3)OC(=O)[C@H]1[C@@H]2C(=O)N1CCc2cc(OC)c(OC)cc2C1`, the composite z-score in assay [1] is 1.33; in assay [3], 0.336; in assay [4], -0.141; in assay [5], -0.383; in assay [6], -0.121; in assay [7], -0.176. Also, the composite z-score in assay [8] was -0.008; in [9] it was 0.336; in [10], 0.761; with Albumin (Bos taurus), -0.157; in [12] it was -0.406; in assay [13] it was -0.255. Moreover, the composite z-score in assay [14] stood at 0.426; in assay [15], 0.641; in assay [16], 0.379; in the assay with Sam68 (KHDRBS1) it was 1.3; in assay [17], 0.774; in assay [18] it was 0.856. Besides, the z-score in assay [2] is -1.81. The composite Z-score in assay [11] is 0.0781 (inactive).
